The full ranking holds about 25,000 sequences; the median of “ln(normalized median fluorescence intensity)” is about 7.1, and the highest 2% start at about 10. The entries come from a sample that favours the highest values as a whole.

Here are results for 59 sequences from the supplement of paper PMC11417369.

In the test the test system is PfSIP2 AP2 domain 1 (GST-tagged). Briefly: gcPBM binding intensity (ln(normalized median fluorescence intensity)); higher = stronger DNA binding. In a few lines: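 Binding intensity is defined as the maximum Masliner-normalised natural-log median intensity across replicate spots for either probe orientation. It was measured on an Agilent 4 × 180k array of primer-extended double-stranded 36-bp intergenic genomic probes and negative controls, to which GST-tagged P. falciparum DNA-binding domains made in E. coli were applied for 1 h in 1× PBS with 1% milk, 0.2 mg/ml BSA, 0.5% salmon testes DNA and 0.03% Triton X-100. Detection was by Alexa488 anti-GST antibody and scanning at 488 nm.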
Consider “ACTATTTTCTTCAAAACATGCACCACATAAACATAA [TGCATGCA_site200]”, for which the “gcPBM binding intensity (ln)” value came to 10.5.

On to “GATGAAAATAGAAATACACACTAAAAAATAAAATTA [CACACA_site4764]”, for which the “gcPBM binding intensity (ln)” value was found to be 6.75.

For the sequence “CATATATAAATATATACACACATATATATATATATA [CACACA_site1365]”, the “gcPBM binding intensity (ln)” value was determined as 9.43.

With “TTTGTTCATATTATTGTGCACTTAAACGTAACAAAA [GTGCAC_site9505]”, the “gcPBM binding intensity (ln)” value was 10.2.

Turning to “GTTATAAATGCATATACACACATACGTACATACATA [CACACA_site7655]”, the “gcPBM binding intensity (ln)” value stood at 7.4.

Take “TTATAAAAAATTTTAGTGCATATATGATTTATATAT [GTGCAC_site9831]”: the “gcPBM binding intensity (ln)” value is 8.21.

Take “CCCCATATAATGAACACACACACTCCTCATAATTAA [CACACA_site628]”: the “gcPBM binding intensity (ln)” value stood at 7.15.

Turning to “ACCTACACAAGCATTAAACACACAAAAGGGATACTT [CACACA_site8273]”, the “gcPBM binding intensity (ln)” value was 7.18.

Take “TTTATTTTATCATTTGCACACGCACCCAGACATAAA [CACACA_site4347]”: the “gcPBM binding intensity (ln)” value is 10.8.

As for “CCATTAAGACACATTGCACACGTGCACCCATAGAAA [CACACA_site4388]”, the “gcPBM binding intensity (ln)” value was found to be 12.4.

“AAACAGAATACATATACACACATACAAAAAAGTGCA [CACACA_site8235]”: the “gcPBM binding intensity (ln)” value was 7.52.

In the case of “TTCGTATATTATTAATGTACATTATAAAATCAATAT [XGTACX_site5751]”, the “gcPBM binding intensity (ln)” value was 7.08.

On to “ATATTATAGATATACACACACACATGCATGCACATA [CACACA_site6203]”, for which the “gcPBM binding intensity (ln)” value was determined as 8.64.

Turning to “AAATTGAGACAACAGGTGCATATAAATATACAGTGT [GTGCAC_site9634]”, the “gcPBM binding intensity (ln)” value worked out at 10.6.

Turning to “TATGAAAAAATATATACACACATAATAAAGGTATAT [CACACA_site3737]”, the “gcPBM binding intensity (ln)” value was found to be 6.9.

Regarding “TTTTAGCACTTATTATAAGATATCAAAAAGATGGGT [XGTACX_negctrl_site325]”, the “gcPBM binding intensity (ln)” value came out at 7.32.

Take “TAATTATGCAGACACACACACACACCCAACTAAAAA [CACACA_site2569]”: the “gcPBM binding intensity (ln)” value turned out to be 7.27.

Take “TAATAAGTACCTTTTGCATGTGGCACGCTTTTTTTT [TGCATGCA_site573]”: the “gcPBM binding intensity (ln)” value came out at 6.75.

Consider TTATATAGGCAGATGGTGCATCTATTTATAAGCAAC, for which the “gcPBM binding intensity (ln)” value turned out to be 10.7.

With ATATATATATATATAGTGCATAATGTTTTAATAGAT, the “gcPBM binding intensity (ln)” value turned out to be 9.54.

On to “AAATATAATATACAAAGTACTTTTTCATCTTATATA [XGTACX_site8771]”, for which the “gcPBM binding intensity (ln)” value was 6.84.

For “TATTAATTATAAGATGCATGTGCAAAAATATGTTCC [TGCATGCA_site51]”, the “gcPBM binding intensity (ln)” value was 7.6.

As to “ATAGATGCATATTATACACACATATGTAAATACATT [CACACA_site4691]”, the “gcPBM binding intensity (ln)” value is 7.06.

For the sequence “AAATTAAATAAATTTACACACTAAAAATTACATATA [CACACA_site1054]”, the “gcPBM binding intensity (ln)” value was 6.88.

As for “ATATATATATATATTGCACACATATAAATATATATA [CACACA_site8167]”, the “gcPBM binding intensity (ln)” value was determined as 9.22.

“TAATGATAAATACATACACACAAAAAATAATATATA [CACACA_site2576]”: the “gcPBM binding intensity (ln)” value worked out at 6.85.

Take “CTTTCATATGTTTTAACACACACGCATATATTATAG [CACACA_site7033]”: the “gcPBM binding intensity (ln)” value was 7.08.

With “GTATTCATGCTAAAGGTGCAATAATTTTTATAATAA [GTGCAC_site9603]”, the “gcPBM binding intensity (ln)” value amounted to 10.9.

With “TTTTTGTAAAATAAACGTACAAAACAATTGTTCATT [XGTACX_site6537]”, the “gcPBM binding intensity (ln)” value was determined as 6.94.

Take “TGGCACTAAAAAAATAAACACACAGATTTATATAAT [CACACA_site8386]”: the “gcPBM binding intensity (ln)” value was found to be 6.8.

Regarding “TATATAAACCCACCTACACACACAACGTAAATGCAT [CACACA_site8702]”, the “gcPBM binding intensity (ln)” value was found to be 7.1.

With “ACATTAAAAAATTGTTTGCACTATATAAAATATTAA [GTGCAC_site9728]”, the “gcPBM binding intensity (ln)” value was 8.2.

As for “TATGGAAGAAAATATACACACAAAAAAAAAAAATGG [CACACA_site4924]”, the “gcPBM binding intensity (ln)” value turned out to be 6.99.

In the case of “TTATTTTATTTTTTTGTGCACATATATATTTATAAA [GTGCAC_site9615]”, the “gcPBM binding intensity (ln)” value was determined as 9.43.

As for “AATGTACACGCACCCACACACAAACAAATATAAATA [CACACA_site7319]”, the “gcPBM binding intensity (ln)” value was found to be 10.3.

For the sequence “GAATATGAATATTTGCGTACTTATATAACTGTTCTA [XGTACX_site883]”, the “gcPBM binding intensity (ln)” value was 6.83.

On to “TGTTATTATAACATTTTTTTCAAAATAGCTTTAGAA [CACACA_negctrl_site266]”, for which the “gcPBM binding intensity (ln)” value stood at 6.77.

On to “AAGAAGAAACGGAAAAGTACAAAGAAGAAATAAGTA [XGTACX_site3680]”, for which the “gcPBM binding intensity (ln)” value came to 6.85.

In the case of “ATCTAATATATATTCTGTACGTAATTAAAACCACAA [XGTACX_site3152]”, the “gcPBM binding intensity (ln)” value was 7.54.

In the case of AAATAGTTGTTAAAGGTGCACAATATGGATATAAGA, the “gcPBM binding intensity (ln)” value is 11.2.

Turning to “TACACATTATGTATCATACACACAAATAAATATATA [CACACA_site608]”, the “gcPBM binding intensity (ln)” value was 7.1.

With “AATTTTTTTTTTTTTTTTTCTTTTGTAATAAACCAT [XGTACX_negctrl_site334]”, the “gcPBM binding intensity (ln)” value stood at 6.92.

Regarding “ACACATAATATAAAGGTGCTATATTGTATTCATTTT [GTGCAC_site9457]”, the “gcPBM binding intensity (ln)” value came to 8.36.

On to “CTATAATAACATAACACACACATGTATTTATAGGTG [CACACA_site6298]”, for which the “gcPBM binding intensity (ln)” value was 7.05.

Take “CAATATTTGTTATGGGTGCAAACCGCATATATATAA [GTGCAC_site9543]”: the “gcPBM binding intensity (ln)” value stood at 11.

On to “TTTGTAGTTTGCACATGTACACATTTCAAAATAAAG [XGTACX_site7568]”, for which the “gcPBM binding intensity (ln)” value was 7.49.

As to “CAATTAAACAATTAAACATGCAAAATGATATAATAA [TGCATGCA_site240]”, the “gcPBM binding intensity (ln)” value was found to be 6.79.

On to “ATAAAAGAATAAATAAAACACATATATATATATATA [XGTACX_negctrl_site31]”, for which the “gcPBM binding intensity (ln)” value came out at 9.43.

Consider “ATATAATATTAGTGCACACACAAAAATGTACTAAAC [CACACA_site632]”, for which the “gcPBM binding intensity (ln)” value came out at 10.9.

Take “TAGAAAAACATTACGTGTACCAAACATCCTAGCAAC [XGTACX_site4888]”: the “gcPBM binding intensity (ln)” value amounted to 7.19.

For the sequence “AAAAAAAATGATAATATACACACTTATGGGAGAGCG [CACACA_site2516]”, the “gcPBM binding intensity (ln)” value amounted to 6.97.

Regarding “TTATTTATTCTATGTGCATGTTATTTTTTTTTTTCG [TGCATGCA_site262]”, the “gcPBM binding intensity (ln)” value is 7.6.

Regarding “AACTCATAGCGGTGTGCACACAAAAAATTAAAAAAA [CACACA_site3033]”, the “gcPBM binding intensity (ln)” value is 8.94.

Take “CTGTCTGCAGATATGGTGCATTTGTAAGATCTTACA [GTGCAC_site9870]”: the “gcPBM binding intensity (ln)” value was found to be 10.4.

Regarding “TTTTCAAAAATATATACACACATGCATATTACGGTG [CACACA_site775]”, the “gcPBM binding intensity (ln)” value turned out to be 6.98.

Consider “TTGCAATAATGTTGCACACTAAATAGTCATATATAA [CACACA_site263]”, for which the “gcPBM binding intensity (ln)” value amounted to 7.31.

In the case of “AATAGTCGGGTGCATACACACCTTAAATATAATATA [CACACA_site8271]”, the “gcPBM binding intensity (ln)” value was determined as 11.3.

Consider “ATCTTTCAATAATTCACACATATATATATATATATA [CACACA_site4598]”, for which the “gcPBM binding intensity (ln)” value came out at 9.91.

“CACCCACACCAACACACACACATATATATATATATA [CACACA_site362]”: the “gcPBM binding intensity (ln)” value came out at 9.74.
